According to PubChem BioAssay (NCATS):
“And” between values parts separate entries of the source, which are not always exact repeats. Identical values can stand only once. Results filed as inconclusive are left out. Entries that show only a call come without a potency. Values without a mark were called inactive. The source made the active and inactive calls. Calls come from the whole dose curve; as a rule, active = well fitted curve in the direction sought with a large enough effect; inconclusive = small, poorly fitted or top-dose-only effect, or another doubt; inactive = no such curve, though single readings can be large; an effect the other way counts as inactive or inconclusive.

Tests used:
[1] = target: Cellular tumor antigen p53 (Homo sapiens) (UniProt P04637); assay: Primary qHTS for small molecule compounds that upregulate eGFP-tagged delta133p53alpha (in N-terminal) cells. (AID 2060322); details: NCI-H358 eGFP-delta133p53alpha fluorescence, 24 h; activation: active compounds read high; note: nearly all actives have a fitted effect of over 75% in size; note: potency is the fitted concentration of half-maximal effect;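 for activation: cells pre-induced with doxycycline then dosed without doxycycline; series mostly up to about 56 µM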
Sequence of Cellular tumor antigen p53 (Homo sapiens) (P04637 whole entry, looked up): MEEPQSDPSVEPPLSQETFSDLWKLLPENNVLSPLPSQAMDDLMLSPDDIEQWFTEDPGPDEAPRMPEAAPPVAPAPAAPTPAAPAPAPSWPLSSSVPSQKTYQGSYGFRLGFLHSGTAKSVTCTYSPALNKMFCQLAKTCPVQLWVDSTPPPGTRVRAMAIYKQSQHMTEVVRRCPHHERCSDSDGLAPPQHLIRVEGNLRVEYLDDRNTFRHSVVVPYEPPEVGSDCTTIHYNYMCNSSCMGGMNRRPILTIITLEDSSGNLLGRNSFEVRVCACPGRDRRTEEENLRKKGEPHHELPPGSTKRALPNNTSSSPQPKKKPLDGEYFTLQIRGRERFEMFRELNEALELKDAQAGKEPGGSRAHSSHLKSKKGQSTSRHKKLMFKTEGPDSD
How it was run: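 NCI-H358 cells pre-induced 24 h with 10 ng/ml doxycycline for eGFP-delta133p53alpha, plated dox-free and exposed 24 h at 37C to titrated compounds. Fixed, Hoechst-stained; gated GFP peak intensity by laser scanning cytometry, normalized to DMSO (0%) and 57.5 uM 5-azacytidine (100%).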

[2] = target: Aldehyde dehydrogenase, mitochondrial (Homo sapiens) (UniProt P05091); assay: qHTS for Inhibitors of the Aldehyde Dehydrogenase Family (ALDH2) Primary screen (AID 2061308); note: nearly all actives have a fitted effect of over 55% in size
[3] = target: Retinaldehyde dehydrogenase 3 (Homo sapiens) (UniProt P47895); assay: qHTS for Inhibitors of the Aldehyde Dehydrogenase Family (ALDH1A3) Primary screen (AID 2061315)

Row | SMILES | activation [1] | Potency [2] | Potency [3] | Potency [1] | activity change, negative = inhibition [2] | activity change, negative = inhibition [3]
1 | C=C[C@H]1CN2CCC1C[C@H]2[C@H](O)c1ccnc2ccccc12 (some centres not stated) | -2.33% | inactive | inactive | – | – | –
2 | COCC1OC(=O)c2coc3c2C1(C)C1=C(C3=O)C2CCC(=O)C2(C)CC1O (configuration not stated) | -7.63% | inactive | inactive | – | – | –
3 | C=C1C2(C)CC3C(C)(O)C4=CC(=O)OC(C)(C)C4=CCC3(C)C13C(=O)OC(C)C3(O)C2=O (configuration not stated) | -0.763% | inactive | inactive | – | – | –
4 | O=C(N[C@H]1N=C(c2ccccc2F)c2cccc3c2N(CC3)C1=O)c1cc2ccccc2[nH]1 | 6.33% | inactive | inactive | – | – | –
5 | COC(=O)C1(C)CCC(O)C2(C)c3c(O)cc(C(C)C)cc3C(O)C(OC(C)=O)C12 (configuration not stated) | -9.16% | inactive | inactive | – | – | –
6 | C=C(C)[C@@H]1[C@H]2OC(=O)[C@H]1[C@]1(O)C[C@H]3O[C@]34C(=O)O[C@H]2[C@]14C | 4.33% | inactive | inactive | – | – | –
7 | CC(C)(C)[C@]1(O)C[C@@H]2OC(=O)C[C@@]23C(=O)O[C@@H]2OC(=O)[C@@H](O)[C@]213 | -1.79% | inactive | inactive | – | – | –
8 | CNC(=O)c1cc(C#N)cc(C)c1NC(=O)c1cc(Br)nn1-c1ncccc1Cl | 18.3% | inactive | inactive | – | – | –
9 | C[C@@H]1C(=O)O[C@H]2[C@H](O)[C@@]34[C@@H]5OC(=O)[C@@]3(O[C@@H]3OC(=O)[C@@H](O)[C@@]34[C@H](C(C)(C)C)[C@H]5O)[C@@]12O | 2.68% | inactive | inactive | – | – | –
10 | C[C@H]1O[C@@H](n2cnc3c(N)ncnc32)C[C@@H]1O | 15% | inactive | inactive | – | – | –
11 | C/C=C(\C)C(=O)OC1CC2C(CC=C3CC(OC4CC(OC)C(OC5CC(OC)C(OC6CC(OC)C(OC7CC(OC)C(O)C(C)O7)C(C)O6)C(C)O5)C(C)O4)CCC32C)C2(O)CCC(C(C)=O)C12C (configuration not stated) | -6.11% | inactive | inactive | – | – | –
12 | C[C@@]1(CO)[C@H](O)CC[C@@]2(C)[C@H]1CC[C@H]1C[C@@H]3C[C@@]12CC[C@]3(O)CO | -3.82% | inactive | inactive | – | – | –
13 | CC[C@H]1CN2CC[C@H]1C[C@H]2[C@H](O)c1ccnc2ccc(OC)cc12 | 7.14% | inactive | inactive | – | – | –
14 | COC1CC(=O)C23C(=O)NC(CC(C)C)C2C(C)=C(C)C(OO)C3/C=C(\C)CCC(O)C1O (configuration not stated) | -4.58% | inactive | inactive | – | – | –
15 | CC(C)C1(OO)C=C2C(=O)CC3C(C)(C(=O)O)CCCC3(C)C2CC1 (configuration not stated) | 11.5% | inactive | inactive | – | – | –
16 | C=C1C(=O)CC2OC2(C)CC2OC(=O)C(=C)C2C(O)C1OC(=O)/C(C)=C\C (configuration not stated) | – | inactive | inactive | 18.6 µM (active) | – | –
17 | COC1=CC(=O)O[C@@H](/C=C/c2ccccc2)C1 | -10.7% | inactive | inactive | – | – | –
18 | CCCN(CCC)CCc1ccc(OC)c(OCCc2ccccc2)c1 | -1% | inactive | inactive | – | – | –
19 | CC(=O)O[C@H]1CN2CCC1CC2 | 5% | inactive | inactive | – | – | –
20 | C=C[C@H]1CN2CC[C@H]1C[C@@H]2[C@@H](O)c1ccnc2ccccc12 | 3.57% | inactive | inactive | – | – | –
21 | COc1cc(C(=O)O[C@H]2[C@@H]3C=CO[C@@H](O[C@@H]4O[C@H](CO)[C@@H](O)[C@H](O)[C@H]4O)[C@@H]3[C@@]3(CO)O[C@@H]23)ccc1O | -3.82% | inactive | inactive | – | – | –
22 | C[C@]12CC[C@H](OC3OC(CO)C(O)C(O)C3OC3OC(CO)C(O)C(O)C3O)C[C@@H]1CC[C@@H]1C2CC[C@]2(C)[C@@H](C3=CC(=O)OC3)CC[C@]12O (some centres not stated) | 13.4% | inactive | inactive | – | – | –

Row | SMILES | activation [1] | Potency [2] | Potency [3] | Potency [1] | activity change, negative = inhibition [2] | activity change, negative = inhibition [3]
23 | COC1C=CC23c4cc5c(cc4COC2(O)CN(C)C3C1)OCO5 (configuration not stated) | -5.36% | inactive | inactive | – | – | –
24 | CC(=O)OC[C@]12C[C@H](OC(=O)CC(C)C)C(C)=C[C@H]1O[C@@H]1[C@H](O)[C@@H](OC(C)=O)[C@@]2(C)[C@@]12CO2 | – | inactive | inactive | 0.0828 µM (active) | – | –
25 | COC1CC(OC2CCC3(C)C(=CCC4C3CCC3(C)C(C(C)OC5OC(COC6OC(CO)C(O)C(O)C6O)C(O)C(O)C5O)CCC43O)C2)OC(C)C1OC1OC(C)C(O)C(OC)C1O (configuration not stated) | 5.34% | inactive | inactive | – | – | –
26 | O=C1C[C@@H]2OCC=C3CN4CC[C@]56c7ccccc7N1[C@H]5[C@H]2[C@H]3C[C@H]46 | -3.57% | inactive | inactive | – | – | –
27 | Cc1ccc(Cn2nc(C(=O)N[C@@H]3C(C)(C)[C@@H]4CC[C@@]3(C)C4)cc2-c2ccc(Cl)c(C)c2)cc1 | -9.82% | inactive | inactive | – | – | –
28 | C=C(C)[C@H]1O[C@H]2CC[C@@]3(C)[C@@](O)(CC[C@H]4[C@@H]5OC(C)(C)[C@H]6C[C@@H]7C(=C)Cc8c(Cl)cc9[nH]c(c5c9c8[C@@]76O)[C@@]43C)[C@]23O[C@@H]3[C@H]1O | -8.93% | inactive | inactive | – | – | –
29 | COC(=O)[C@@]1(C)C(=O)C=C[C@]2(C)c3c(O)cc(C(C)C)cc3[C@H](O)[C@@H](OC(C)=O)C12 (some centres not stated) | -3.05% | inactive | inactive | – | – | –
30 | CC12CCC3C(CCC4(O)CC(O)CCC34C=O)C1(O)CCC2C1=CC(=O)OC1 (configuration not stated) | – | inactive | inactive | 10.7 µM (active) | – | –
31 | C=C(C)[C@@]12O[C@@H]1[C@@]1(C)C(=C[C@H]2O)CC[C@@H](O)[C@@H]1C | 8.4% | inactive | inactive | – | – | –
32 | C[C@]12CC[C@H](O[C@@H]3O[C@H](CO)[C@@H](O)[C@H](O)[C@H]3O)CC1=CC[C@@H]1C2CC[C@]2(C)[C@@H](C3=CC(=O)OC3)CC[C@]12O (some centres not stated) | 0.763% | inactive | inactive | – | – | –
33 | C[C@]12CCC(=O)C=C1CC[C@@H]1[C@@H]2[C@@H](O)C[C@]2(C)C(=O)CC[C@@H]12 | 11% | inactive | inactive | – | – | –
34 | CC[C@@H]1C[C@H]2CC[C@H](O2)[C@H](C)C(=O)O[C@@H](C)C[C@@H]2CC[C@@H](O2)[C@@H](C)C(=O)O[C@H](C)C[C@H]2CC[C@H](O2)[C@H](C)C(=O)O[C@@H](C)C[C@@H]2CC[C@@H](O2)[C@@H](C)C(=O)O1 | -13.7% | inactive | inactive | – | – | –
35 | C/C=C1/CN2CC[C@]34C(=Nc5ccccc53)[C@@H]2C[C@@H]1[C@H]4C(=O)OC | 17.9% | inactive | inactive | – | – | –
36 | C=CCN1C[C@H](C)N([C@H](c2ccc(C(=O)N(CC)CC)cc2)c2cccc(OC)c2)C[C@H]1C | -16.4% and -0.333% | – | – | – | -7.89% [at 11.2 µM] | 6.9% [at 11.2 µM]
37 | CC12Cc3cn[nH]c3C=C1CCC1C2CCC2(C)C1CCC2(C)O (configuration not stated) | 8.33% | inactive | inactive | – | – | –
38 | CCC1NC(=O)C2C(Cl)C(Cl)CN2C(=O)C(C(C)O)NC(=O)CC(c2ccccc2)NC(=O)C(CO)NC1=O (configuration not stated) | 8.93% | inactive | inactive | – | – | –
39 | CN1C(=O)c2ccccc2NC(=O)C1Cc1ccccc1 (configuration not stated) | -18.3% | inactive | inactive | – | – | –
40 | CCCCn1cc(C(=O)c2cccc3ccccc23)c2ccccc21 | 0.955% | inactive | inactive | – | – | –
41 | COC(=O)CC1CC2(C(=O)c3c(O)cccc3C2(O)C(=O)OC)C(C)O1 (configuration not stated) | 8.4% | inactive | inactive | – | – | –
42 | CC1=CC2OC3[C@H](O)C[C@@](C)([C@]34CO4)[C@@]2(CO)[C@H](O)C1=O (some centres not stated) | – | inactive | inactive | 23.9 µM (active) | – | –
43 | CC(O)(c1ccccc1)C(Cc1ccc(Cl)cc1)n1cncn1 (configuration not stated) | -8.59% | inactive | inactive | – | – | –
44 | C[C@@](O)(COc1ccc(C#N)cc1)C(=O)Nc1ccc(C#N)c(C(F)(F)F)c1 | -6.21% | inactive | inactive | – | – | –
